# S1P4 antagonist = human S1P4 receptor antagonism | actives 0.26% (n = 220,000) | O95977 | S1P4-expressing cells, antagonist mode, reporter read-out | inhibition, % at 4.98 µM; in the data active = inhibition above about 29%;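 note: 0% = wells stimulated with agonist and 100% = vehicle wells without agonist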
# HSF1 inh = HSF1 inhibition | NIH3T3-HGL HSE-luciferase, MG132-induced, luminescence 8 h; stronger effect = lower value | activity change, negative = inhibition, % at 7.5 µM (by protocol) | actives 0.77% (n = 300,000);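 active = more than half of replicate wells show activity change below -50%, luminescence cut by over half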;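 note: luciferase reports HSF-1 transcriptional activity via heat shock element; 0% = median of DMSO wells and -100% = zero luminescence signal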
# Hsp70 activator = Hsp70 transcriptional activation, primary screen. HeLa Hsp70 promoter luciferase reporter, luminescence; scaled: vehicle 0, proteasome-inhibitor control 100%. activation, % at 10 µM. actives 0.04% (n = 200,000). AID 1203;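 active = activation above the mean across all tested compounds plus 3 SD, cutoff set per campaign, cut at about 5.5% in these data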;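 note: 100% = MG132 at 30 µM as the positive control and 0% = DMSO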
# HSF-1 act = increases HSF-1 driven luciferase reporter signal; NIH3T3-HGL HSF-1 luciferase reporter, MG132, 8 h; 100% = twice DMSO control signal; actives 1.7% (n = 300,000); activation, % at 9 µM; AID 504408;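 active = mean replicate activation of at least 50% with a set share of replicates each reaching 50%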;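 note: 0% = median of the neutral control wells and 100% = twice that signal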
# S1P3 antagonist = S1P3 (human) receptor antagonism; CHO S1P3 NFAT-BLA reporter, FRET fluorescence, antagonist mode; inhibition, % at 4.98 µM; actives 0.27% (n = 170,000); Q99500;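 active = inhibition above the plate cutoff, the mean inhibition of test wells on that plate plus 3 SD, cut at about 28% in these data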;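 note: cells challenged with S1P at its EC80 of 0.8 µM; blue over green emission ratio from cleaved BLA substrate after 4 h stimulation; 0% = S1P-stimulated wells and 100% = unstimulated DMSO-only wells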
# Target sequence (Q99500 whole entry, looked up): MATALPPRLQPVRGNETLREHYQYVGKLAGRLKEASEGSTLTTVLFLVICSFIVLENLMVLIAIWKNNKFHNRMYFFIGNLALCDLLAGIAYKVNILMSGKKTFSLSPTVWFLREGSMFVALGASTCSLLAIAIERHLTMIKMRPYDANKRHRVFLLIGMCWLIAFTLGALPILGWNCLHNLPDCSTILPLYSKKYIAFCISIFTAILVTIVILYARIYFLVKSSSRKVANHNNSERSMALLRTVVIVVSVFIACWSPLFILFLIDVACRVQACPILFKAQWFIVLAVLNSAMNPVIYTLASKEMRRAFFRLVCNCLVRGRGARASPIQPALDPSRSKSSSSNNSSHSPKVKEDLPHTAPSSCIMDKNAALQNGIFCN
# S1P4 agonist = agonists of human S1P4 receptor | O95977 | activation, % at 4.98 µM | actives 0.35% (n = 220,000) | AID 1509 | S1P4-expressing cell line, agonist reporter assay; in the data active = activation above about 11%;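 note: 0% = DMSO vehicle and 100% = reference agonist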
# * = called active by the depositor; . = not tested or not shown. Most compounds without a hit are left out; they make up all but 2.9% or so of the library.
SMILES,S1P4 antagonist,HSF1 inh,Hsp70 activator,HSF-1 act,S1P3 antagonist,S1P4 agonist
NNC(=S)NC1CC2CC1C1C=CCC21 (stereo unspecified),5.8,-54.0*,.,-63.3,12.5,0.1
Oc1[nH]c2ccccc2c1N=Nc1ccccc1Cl,.,-56.0,.,-56.0,.,.
Cc1cccc(OCC(=O)N/N=C/c2cc([N+](=O)[O-])ccc2N2CCOCC2)c1,-6.2,-7.6,-0.3,-5.7,-0.7,0.6
Cc1ccc2oc(C(Cl)(Cl)Cl)cc(=O)c2c1,-14.4,45.1,0.0,52.3*,.,0.0
Cc1occc1C(=O)Nc1cccc2ccccc12,4.6,57.2,0.3,72.5*,7.4,-2.4
O=C(CN1CCN(Cc2ccccc2)CC1)N/N=C\C=C/c1ccco1,16.1,-68.5*,-0.2,-75.9,-6.4,0.2
Cc1ccc(NC2=C/C(=N/S(=O)(=O)c3cccs3)c3ccccc3C2=O)cc1,-16.8,-94.2*,-0.2,-94.2,-4.5,2.0
O=C(N/N=C\C=C\c1ccco1)c1cc(-c2ccc3ccccc3c2)n[nH]1,-6.4,29.4,-0.2,57.4*,2.2,1.3
CC(C)SC1=NC(C)(C)C=C(/C=C/c2c(Cl)cccc2Cl)N1,11.7,28.3,0.0,32.3,.,-0.3
CCN(CC)C(=O)CN1C(=O)c2cccc3cccc1c23,.,-5.8,.,-6.4,.,.
O=C(NC(Cc1ccccc1)C(=O)O)/C(=C\c1ccc(Cl)cc1)NC(=O)c1ccccc1 (stereo unspecified),-19.2,2.7,-0.1,-6.5,-22.6,-0.3
COc1ccc(C(=O)NCc2nnc(SCC(=O)Nc3nc4ccc(C)cc4s3)o2)cc1OC,-16.1,-3.3,-0.4,3.4,-4.8,1.0
O=C(COC(=O)c1ccccc1[N+](=O)[O-])NCCCc1ccccc1,.,21.6,.,39.3,.,.
COc1ccc(/C=C/C(=O)Nc2cc(C)nn2-c2nc3ccccc3[nH]2)cc1,-24.2,143.6,-0.2,189.6*,9.4,2.4
CCOC(=O)N1CCC(NC(=O)CN2C(=O)CSc3nc(C)cc(C)c32)CC1,-12.0,-70.9*,-0.1,-77.7,5.1,0.3
CCc1cccc(CC)c1NC(=O)COC(=O)c1cccc(S(=O)(=O)N2CCc3ccccc3C2)c1,-30.7,3.9,0.1,10.3,9.9,2.9
c1ccc(OCCN2CCN(Cc3nc(-c4ccc5c(c4)OCO5)no3)CC2)cc1,-5.1,4.0,-0.3,10.6,-9.2,1.1
COc1ccc(NC(=O)n2ncc3cc(Cl)ccc32)cc1OC,.,22.3,.,52.5*,.,.
COc1cccc(CSc2nnc(C(F)(F)F)n2Cc2ccc(F)cc2)c1,-6.1,37.6,-0.4,87.5*,.,0.3
CC1(C)CC(=O)C/C(=N/NC(=O)c2ccc(-c3ccccc3)cc2)C1,1.0,6.1,-0.2,6.2,-3.2,1.0
Cc1cc([N+](=O)[O-])ccc1NC(=O)CCC(=O)N1CCCCC1,.,-76.5*,.,-80.2,.,.
Fc1ccc(F)c(C2=NNC(=Nc3ccccc3F)SC2)c1,-1.9,31.3,-0.3,81.5*,0.8,5.5
CSC1=NCCN1C(=O)c1ccc(S(=O)(=O)N2CCCCC2)cc1,-5.6,-2.1,-0.3,5.6,3.9,166.4*
CC1(c2nnc(Cc3ccccc3)o2)CC(c2ccccc2Br)=NO1 (stereo unspecified),.,0.5,.,-9.7,.,.
COc1ccc(NC(=O)CSc2nnc(CN3CCOCC3)n2C)cc1Cl,.,-8.6,.,-14.1,.,.
SMILES,S1P4 antagonist,HSF1 inh,Hsp70 activator,HSF-1 act,S1P3 antagonist,S1P4 agonist
CC(=O)c1sc(NC(=O)C2(F)C(F)(F)C(F)(F)C(F)(F)C(F)(F)C2(F)F)nc1C,-1.7,-2.8,-0.5,-17.9,76.1*,0.5
COc1ccc(N(/N=C2\Sc3ccccc3C2=O)C(C)=O)cc1,-7.9,26.3,-0.1,60.4*,-3.6,-1.2
CCC1(c2ccccc2)NC(=O)N(CC(=O)Nc2ccccc2C(=O)N2CCCCC2)C1=O (stereo unspecified),.,-1.9,.,-2.2,.,.
Cc1noc(C)c1COC(=O)c1ccccc1Oc1ccccc1,-1.0,14.1,-0.4,56.7*,8.3,0.9
Cc1ccc(-c2nc(-c3ccncc3)no2)cc1C,.,29.4,.,59.9*,.,.
Cc1ccccc1NC(=O)CN1C(=O)NC2(CCCCC2)C1=O,-1.8,-3.0,-0.1,-1.6,.,-2.1
Cc1cccc(NC(=O)N(Cc2nc3ccccc3c(=O)[nH]2)C2CCCC2)c1,-7.4,18.1,-0.1,30.3,-18.2,0.0
COc1ccccc1/C=C\C=N\NC(=O)c1ccco1,12.8,18.6,0.3,20.6,-6.4,1.2

# Assay outcomes as filed in PubChem BioAssay.
